Test results taken from PubChem BioAssay (NCI).
Compounds without any hit were thinned out: in the full panel of roughly 83,000, 20% have a hit.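 A percent growth of 40 corresponds to 60% growth inhibition; 0 means no net growth; -100 means all cells died. Active threshold: below 10.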

Experiments:
Test in all cases: NCI-60 one-dose screen, 48 h (100 = growth as untreated, 0 = no growth, -100 = all killed)
Details in all cases: 10 µM unless noted
NCI-H23 lung = test system: NCI-H23 lung
NCI-H226 lung = test system: NCI-H226 lung
NCI-H322M lung = test system: NCI-H322M lung
HOP-62 NSCLC = test system: HOP-62 NSCLC
NCI-H460 lung = test system: NCI-H460 lung
HOP-92 NSCLC = test system: HOP-92 NSCLC
NCI-H522 lung = test system: NCI-H522 lung
A549/ATCC NSCLC = test system: A549/ATCC NSCLC
786-0 renal = test system: 786-0 renal
COLO 205 colon = test system: COLO 205 colon
DU-145 prostate = test system: DU-145 prostate
K-562 leukemia = test system: K-562 leukemia
MALME-3M melanoma = test system: MALME-3M melanoma
MDA-MB-231 breast = test system: MDA-MB-231 breast
RXF 393 renal = test system: RXF 393 renal
SF-268 CNS = test system: SF-268 CNS
SF-295 CNS = test system: SF-295 CNS
SF-539 CNS = test system: SF-539 CNS
UACC-257 melanoma = test system: UACC-257 melanoma
M14 melanoma = test system: M14 melanoma

Measured: growth

COc1ccc(Oc2ccc(/C=C/C(=O)c3cc4ccccc4oc3=O)cc2)cc1
inactive: NCI-H23 lung 81% | NCI-H226 lung 92.2% | NCI-H322M lung 84.5% | HOP-62 NSCLC 85.6% | NCI-H460 lung 102% | HOP-92 NSCLC 58.2% | NCI-H522 lung 65.1% | A549/ATCC NSCLC 95.2% | 786-0 renal 108% | COLO 205 colon 120% | DU-145 prostate 101% | K-562 leukemia 78.7% | MALME-3M melanoma 94.2% | MDA-MB-231 breast 76% | RXF 393 renal 100% | SF-268 CNS 80.9% | SF-295 CNS 104% | SF-539 CNS 92.5% | UACC-257 melanoma 93.3% | M14 melanoma 90.5%

Nc1ncnc2c1N=C(c1ccc(F)cc1)CC(c1cccc(Nc3ccnc4cc(Cl)ccc34)c1)N2 (stereo not given)
inactive: NCI-H23 lung 77.9% | NCI-H226 lung 91.5% | NCI-H322M lung 89.6% | HOP-62 NSCLC 73.5% | NCI-H460 lung 81.3% | HOP-92 NSCLC 67.8% | NCI-H522 lung 99.7% | A549/ATCC NSCLC 83.5% | 786-0 renal 61.9% | COLO 205 colon 49.8% | DU-145 prostate 85.9% | K-562 leukemia 26.7% | MALME-3M melanoma 91.1% | MDA-MB-231 breast 75.2% | RXF 393 renal 39.1% | SF-268 CNS 62% | SF-295 CNS 72.1% | SF-539 CNS 80.6% | UACC-257 melanoma 106% | M14 melanoma 72.1%

COc1ccc(-c2cc(-c3cn(-c4cccc(Cl)c4)nc3-c3ccc(OC)cc3)on2)cc1
inactive: NCI-H23 lung 95.3% | NCI-H226 lung 89.9% | NCI-H322M lung 86.9% | HOP-62 NSCLC 107% | NCI-H460 lung 98.6% | HOP-92 NSCLC 104% | NCI-H522 lung 74.8% | A549/ATCC NSCLC 83% | 786-0 renal 100% | COLO 205 colon 116% | DU-145 prostate 113% | K-562 leukemia 84.7% | MALME-3M melanoma 127% | MDA-MB-231 breast 80.9% | RXF 393 renal 102% | SF-268 CNS 108% | SF-295 CNS 108% | SF-539 CNS 112% | UACC-257 melanoma 112% | M14 melanoma 101%

CC1(C)CC[C@]2(CO)CC[C@]3(C)[C@](O)([C@H](O)C[C@@H]4[C@@]5(C)CCCNC(C)(C)[C@@H]5CC[C@]43C)[C@@H]2C1
inactive: NCI-H23 lung 95% | NCI-H226 lung 106% | NCI-H322M lung 103% | HOP-62 NSCLC 101% | NCI-H460 lung 88.8% | HOP-92 NSCLC 94% | NCI-H522 lung 92.4% | A549/ATCC NSCLC 85.2% | 786-0 renal 101% | COLO 205 colon 44.2% | DU-145 prostate 103% | K-562 leukemia 10.3% | MALME-3M melanoma 101% | MDA-MB-231 breast 102% | RXF 393 renal 94.9% | SF-268 CNS 98.9% | SF-295 CNS 108% | SF-539 CNS 97.9% | UACC-257 melanoma 96.3% | M14 melanoma 96.1%

O=[N+]([O-])c1c(O)c(Cl)cc(Cl)c1Cl
inactive: NCI-H23 lung 98.7% | NCI-H226 lung 94.4% | NCI-H322M lung 101% | HOP-62 NSCLC 97.9% | NCI-H460 lung 107% | HOP-92 NSCLC 83.3% | NCI-H522 lung 94.7% | A549/ATCC NSCLC 93.1% | 786-0 renal 99.6% | COLO 205 colon 116% | DU-145 prostate 113% | K-562 leukemia 103% | MALME-3M melanoma 96.5% | MDA-MB-231 breast 103% | RXF 393 renal 104% | SF-268 CNS 102% | SF-295 CNS 97.9% | SF-539 CNS 109% | UACC-257 melanoma 108% | M14 melanoma 98.1%

CCOC(=O)CNC1=C(Cl)C(=O)N(Cc2ccc(Cl)cc2)C1=O
inactive: NCI-H23 lung 102% | NCI-H226 lung 99.7% | NCI-H322M lung 97% | HOP-62 NSCLC 98% | NCI-H460 lung 104% | HOP-92 NSCLC 93.4% | NCI-H522 lung 89.1% | A549/ATCC NSCLC 106% | 786-0 renal 99% | COLO 205 colon 118% | DU-145 prostate 113% | K-562 leukemia 106% | MALME-3M melanoma 93.9% | MDA-MB-231 breast 104% | RXF 393 renal 120% | SF-268 CNS 98.5% | SF-295 CNS 108% | SF-539 CNS 90.6% | UACC-257 melanoma 106% | M14 melanoma 105%

O=C(c1ccc(Br)cc1)C(Br)C(c1ccc(Cl)cc1)C(c1ccccc1)[N+](=O)[O-] (stereo not given)
inactive: NCI-H23 lung 91.4% | NCI-H226 lung 99.3% | NCI-H322M lung 101% | HOP-62 NSCLC 99.7% | NCI-H460 lung 95.5% | HOP-92 NSCLC 107% | NCI-H522 lung 85.7% | A549/ATCC NSCLC 93.8% | 786-0 renal 90.3% | COLO 205 colon 110% | DU-145 prostate 97.5% | K-562 leukemia 106% | MALME-3M melanoma 86.2% | MDA-MB-231 breast 85.4% | RXF 393 renal 77.2% | SF-268 CNS 90.2% | SF-295 CNS 95.1% | SF-539 CNS 96% | UACC-257 melanoma 102% | M14 melanoma 92.8%

COc1ccc(-c2nc3ccc(C)cc3c3c2c(=O)n(C)c(=O)n3C)cc1OC
inactive: NCI-H23 lung 98.8% | NCI-H226 lung 108% | NCI-H322M lung 118% | HOP-62 NSCLC 112% | NCI-H460 lung 112% | HOP-92 NSCLC 99.2% | NCI-H522 lung 107% | A549/ATCC NSCLC 89.9% | 786-0 renal 103% | COLO 205 colon 109% | DU-145 prostate 108% | K-562 leukemia 107% | MALME-3M melanoma 111% | MDA-MB-231 breast 102% | RXF 393 renal 99.2% | SF-268 CNS 100% | SF-295 CNS 91.3% | SF-539 CNS 108% | UACC-257 melanoma 114% | M14 melanoma 109%
